Data from the supplement of paper PMC3334620.
The full ranking holds about 33,000 sequences; the median of “E-score (-0.5 to 0.5)” is about -0.054, and the highest 2% start at about 0.39. This is one part of a sample in which the highest values are shown more often than they occur.

target: Ylr278c (UniProt Q05854); experiment: PBM E-score (8-mer binding enrichment) (E-score (-0.5 to 0.5)); higher = stronger / more preferred TF binding; conditions: protein concentration: 200 nM; construct: GST-DNA-binding domain
UniProt Q05854, sequence (Q05854 whole entry, the tested form may be a part): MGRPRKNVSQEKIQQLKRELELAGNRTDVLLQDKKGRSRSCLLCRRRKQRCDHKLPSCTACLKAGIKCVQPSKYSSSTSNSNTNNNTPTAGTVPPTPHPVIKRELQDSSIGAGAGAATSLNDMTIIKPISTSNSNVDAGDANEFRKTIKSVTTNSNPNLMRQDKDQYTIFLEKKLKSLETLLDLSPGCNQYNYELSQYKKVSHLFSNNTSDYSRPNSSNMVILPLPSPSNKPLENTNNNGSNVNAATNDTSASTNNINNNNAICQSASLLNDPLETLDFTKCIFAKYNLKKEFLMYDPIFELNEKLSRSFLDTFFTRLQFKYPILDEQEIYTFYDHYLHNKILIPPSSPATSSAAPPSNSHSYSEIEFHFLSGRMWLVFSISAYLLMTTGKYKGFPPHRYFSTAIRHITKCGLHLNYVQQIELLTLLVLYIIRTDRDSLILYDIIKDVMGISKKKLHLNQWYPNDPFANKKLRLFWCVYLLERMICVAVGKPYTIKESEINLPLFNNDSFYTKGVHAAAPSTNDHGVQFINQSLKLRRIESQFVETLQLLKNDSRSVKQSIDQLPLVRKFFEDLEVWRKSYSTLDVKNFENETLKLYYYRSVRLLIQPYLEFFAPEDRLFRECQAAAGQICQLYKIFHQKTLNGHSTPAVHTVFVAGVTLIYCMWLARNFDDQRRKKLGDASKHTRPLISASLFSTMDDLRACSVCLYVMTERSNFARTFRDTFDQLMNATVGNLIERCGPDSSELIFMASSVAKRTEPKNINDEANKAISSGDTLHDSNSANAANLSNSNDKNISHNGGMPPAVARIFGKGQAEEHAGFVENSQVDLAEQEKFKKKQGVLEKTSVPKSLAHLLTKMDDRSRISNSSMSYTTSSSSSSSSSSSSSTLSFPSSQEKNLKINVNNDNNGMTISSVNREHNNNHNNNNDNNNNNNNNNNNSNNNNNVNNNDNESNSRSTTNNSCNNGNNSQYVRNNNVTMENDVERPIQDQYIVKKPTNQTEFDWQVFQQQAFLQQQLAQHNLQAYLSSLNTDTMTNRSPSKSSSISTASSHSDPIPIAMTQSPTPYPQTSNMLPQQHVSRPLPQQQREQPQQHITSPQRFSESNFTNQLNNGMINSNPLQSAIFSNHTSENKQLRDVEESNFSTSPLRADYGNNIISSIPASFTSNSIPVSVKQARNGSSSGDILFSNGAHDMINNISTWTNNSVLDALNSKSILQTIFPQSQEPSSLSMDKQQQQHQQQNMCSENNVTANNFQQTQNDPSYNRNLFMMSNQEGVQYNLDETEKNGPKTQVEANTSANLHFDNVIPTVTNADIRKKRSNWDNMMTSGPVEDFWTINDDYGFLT
Experimental: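 Universal 'all 10-mer' protein binding microarrays (Agilent AMADID 015681) probed with GST-tagged S. cerevisiae TFs (full-length or DBD) made by in vitro transcription/translation (PURExpress), about 100-200 nM. Bound TF was detected with fluorescent anti-GST. Each ungapped 8-mer (which stands for itself and its reverse complement) is scored by the PBM enrichment score (E-score), a modified Wilcoxon-Mann-Whitney statistic from -0.5 to +0.5, computed with the Universal PBM Analysis Suite. Scale: above 0.35 generally sequence-specific binding.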

First: AAAAGATC
Second: ATGCCGCC
The “PBM E-score” value of the first is lower: -0.0655 for the first, 0.325 for the second.

Going from CCCATGGC to GTACCGCA, the “PBM E-score” value rises from -0.0499 to 0.164.

Compared with CTACCGGA, GTACCGGA is higher in “PBM E-score” value: 0.348 for the first, 0.415 for the second.

Compared with ATACCGGC, ATACCGGA is higher in “PBM E-score” value: 0.354 for the first, 0.405 for the second.

Compared with ATACCGGG, ATGTCCCA is lower in “PBM E-score” value: 0.334 for the first, -0.0785 for the second.

First: CTCTACTA
Second: GAGCAAAC
The “PBM E-score” value of the first is lower: -0.245 for the first, 0.0239 for the second.

First: CTCCTATC
Second: GGGGCGGA
The “PBM E-score” value of the first is lower: -0.0262 for the first, 0.412 for the second.

Compared with CGAGCGGA, GGGGCGTA is lower in “PBM E-score” value: 0.381 for the first, 0.0266 for the second.

Compared with AGGGCGGA, CGGGCGTA is lower in “PBM E-score” value: 0.385 for the first, 0.178 for the second.

Compared with AGAGCGGA, GGAGCGGA is higher in “PBM E-score” value: 0.254 for the first, 0.396 for the second.

First: CGGGCGGC
Second: CGGGCGGA
The “PBM E-score” value of the first is lower: 0.31 for the first, 0.405 for the second.

Compared with CCAGTAGC, CATTGCTA is lower in “PBM E-score” value: 0.181 for the first, -0.0953 for the second.

Going from ACGCTCTA to ATCGAAAG, the “PBM E-score” value rises from -0.183 to -0.0309.

Compared with GACTGCTA, CCAGTCCA is higher in “PBM E-score” value: -0.277 for the first, -0.17 for the second.

Compared with GTCCCTAA, AAGAGAGT is lower in “PBM E-score” value: -0.0663 for the first, -0.0766 for the second.

Compared with ATTCCTGG, ACTCCCCG is higher in “PBM E-score” value: -0.0751 for the first, 0.338 for the second.

Going from ATTCCCGA to ACTCCCGA, the “PBM E-score” value falls from 0.338 to 0.217.

Compared with ACTCCCGG, ATTCCAGC is lower in “PBM E-score” value: 0.396 for the first, -0.104 for the second.

Going from ATTCCCGG to ATTCCGTG, the “PBM E-score” value falls from 0.411 to 0.361.

Compared with ATTCCCCG, ATTCCTGC is lower in “PBM E-score” value: 0.375 for the first, 0.0732 for the second.

Going from ATTCCGGC to ATTCCGGG, the “PBM E-score” value falls from 0.463 to 0.443.

Compared with GCGAGTCA, CACCGCCC is higher in “PBM E-score” value: -0.0556 for the first, 0.218 for the second.

First: AAGCTCTG
Second: ATTTATCC
The “PBM E-score” value of the first is lower: -0.356 for the first, 0.163 for the second.

First: ACATCAAC
Second: TAAAGAAA
The “PBM E-score” value of the first is higher: 0.05 for the first, 0.0382 for the second.

Going from CGCCAAAC to AATTAGCC, the “PBM E-score” value falls from 0.0632 to 0.0197.

Going from ACGGAATC to GCGGAATA, the “PBM E-score” value rises from 0.32 to 0.396.

Compared with CCGGAATC, CTGGAATC is lower in “PBM E-score” value: 0.435 for the first, -0.0172 for the second.

Compared with CCGGAATA, GGGGAATA is lower in “PBM E-score” value: 0.434 for the first, 0.141 for the second.

First: CCGGAAGG
Second: GTGGAATA
The “PBM E-score” value of the first is higher: 0.387 for the first, 0.0653 for the second.

Compared with CCGGAAGA, ACGGAAGA is lower in “PBM E-score” value: 0.421 for the first, 0.169 for the second.

Going from CGGGAATA to ACGGAATA, the “PBM E-score” value falls from 0.374 to 0.357.

Going from AAATGTGA to CACCCCCG, the “PBM E-score” value rises from -0.146 to 0.145.

Going from CATCTTTA to AGGTAACG, the “PBM E-score” value rises from -0.0964 to -0.0647.

First: GTATGGGA
Second: CCTCTACA
The “PBM E-score” value of the first is higher: -0.174 for the first, -0.252 for the second.

Going from AAGATCTT to AAGCGTCT, the “PBM E-score” value falls from 0.0756 to -0.176.

Going from ACTCATGG to ATACGGTG, the “PBM E-score” value rises from -0.191 to 0.0149.

Compared with ATCCGGTG, ATCCGGCG is higher in “PBM E-score” value: 0.408 for the first, 0.432 for the second.

Compared with AACCGGCC, ATCCGACG is higher in “PBM E-score” value: 0.275 for the first, 0.367 for the second.

Compared with ATCCGGCC, ACCCGGCC is lower in “PBM E-score” value: 0.399 for the first, 0.272 for the second.

Compared with AACCGGCG, ACCCGGTG is lower in “PBM E-score” value: 0.361 for the first, 0.277 for the second.

Compared with CTCACCTC, CTAGCATC is lower in “PBM E-score” value: -0.0994 for the first, -0.167 for the second.

First: CTGCTTTA
Second: GGTCTCTA
The “PBM E-score” value of the first is higher: 0.0716 for the first, -0.21 for the second.

First: ATCGCCAC
Second: GCTGGGCA
The “PBM E-score” value of the first is higher: -0.0201 for the first, -0.184 for the second.

Compared with ATAACTTG, ATACTGCC is higher in “PBM E-score” value: -0.14 for the first, 0.013 for the second.

Going from ATAGAGAG to AAGTCCTC, the “PBM E-score” value rises from -0.283 to 0.122.

First: AAGTCCAT
Second: AAGTCCGG
The “PBM E-score” value of the first is lower: -0.0494 for the first, 0.481 for the second.

First: ACGTCCGC
Second: AAGTCCTG
The “PBM E-score” value of the first is higher: 0.299 for the first, -0.106 for the second.

First: AAGTCCGT
Second: AAGTCCCT
The “PBM E-score” value of the first is higher: 0.433 for the first, -0.213 for the second.

First: AAGTCCGC
Second: AAGTCCAG
The “PBM E-score” value of the first is higher: 0.46 for the first, -0.0689 for the second.

Compared with CACCGCTG, ACTTAAGG is lower in “PBM E-score” value: -0.0372 for the first, -0.105 for the second.

First: ACACAAGA
Second: ACTAGAAT
The “PBM E-score” value of the first is lower: -0.0979 for the first, -0.0455 for the second.

First: ATTGGCCC
Second: GTCGTCGA
The “PBM E-score” value of the first is lower: -0.211 for the first, -0.121 for the second.

Compared with AGGGTGCC, CGTATCTC is higher in “PBM E-score” value: -0.211 for the first, 0.148 for the second.

Compared with TCCGGCAA, ACCGGCGA is lower in “PBM E-score” value: 0.431 for the first, 0.379 for the second.

First: GCCGGCAA
Second: TCCGGCCA
The “PBM E-score” value of the first is lower: 0.391 for the first, 0.409 for the second.

First: CCCGGCCA
Second: ACCGGCCA
The “PBM E-score” value of the first is higher: 0.267 for the first, 0.169 for the second.

Going from GCCGGCAC to TACGGCAA, the “PBM E-score” value falls from 0.304 to 0.129.

First: ACCGGCAA
Second: GCCGGCGA
The “PBM E-score” value of the first is lower: 0.285 for the first, 0.385 for the second.

Compared with TCCGGCGA, CCCGGCAA is lower in “PBM E-score” value: 0.437 for the first, 0.303 for the second.

Compared with CCTAGTAA, AGCCTGGC is lower in “PBM E-score” value: 0.00285 for the first, -0.226 for the second.

Compared with AACCAGGG, GCTGCACC is higher in “PBM E-score” value: -0.155 for the first, 0.00051 for the second.

Compared with GAGGTGAA, ACATCAGC is higher in “PBM E-score” value: -0.0886 for the first, -0.0321 for the second.

Compared with AATTCCCA, AATTCCTG is higher in “PBM E-score” value: -0.035 for the first, 0.0336 for the second.

Compared with AATTCCCT, AATTCCCG is higher in “PBM E-score” value: -0.103 for the first, 0.345 for the second.

First: AATTCCAT
Second: GATTCCGC
The “PBM E-score” value of the first is lower: 0.0569 for the first, 0.355 for the second.

Compared with AATTCCGG, AATTCCGC is lower in “PBM E-score” value: 0.48 for the first, 0.456 for the second.

Going from CATTCCGC to AATTCCGT, the “PBM E-score” value rises from 0.32 to 0.441.

Going from AATTCCAA to AATTCCGA, the “PBM E-score” value rises from -0.00843 to 0.48.

Going from GCTAAATA to TGTGGAAA, the “PBM E-score” value rises from -0.231 to -0.0101.

Going from ATCCATTC to TCTCGAAA, the “PBM E-score” value falls from -0.0913 to -0.21.

Going from AAATGCCA to CAGGCTGG, the “PBM E-score” value rises from -0.131 to -0.0868.

First: TGTGTCAA
Second: CCGTTGTC
The “PBM E-score” value of the first is lower: -0.227 for the first, 0.233 for the second.

Compared with AAATCGGA, TAGTCGGA is lower in “PBM E-score” value: 0.43 for the first, 0.414 for the second.

First: GAATCGGA
Second: AAATCGGG
The “PBM E-score” value of the first is higher: 0.409 for the first, 0.276 for the second.

Going from CAATCGGA to GAGTCGGA, the “PBM E-score” value falls from 0.425 to 0.387.

Going from GAATCGGC to CAGTCGGA, the “PBM E-score” value rises from 0.33 to 0.357.

Going from AAATCGGT to GAATCGCA, the “PBM E-score” value falls from 0.148 to -0.0817.

Compared with CAATCGGC, CAATCGGG is higher in “PBM E-score” value: 0.129 for the first, 0.219 for the second.

First: AGACGCAG
Second: CCGCACAC
The “PBM E-score” value of the first is lower: -0.164 for the first, 0.0213 for the second.

Compared with AACCCAGG, ATGTACTC is higher in “PBM E-score” value: -0.176 for the first, -0.0177 for the second.

Compared with AGAGCTAA, CGAACGCA is higher in “PBM E-score” value: -0.171 for the first, 0.106 for the second.

Compared with CTCTGACC, AATTTTCC is higher in “PBM E-score” value: -0.148 for the first, 0.358 for the second.

Compared with GCCATCGC, ATGTTCTG is lower in “PBM E-score” value: -0.0776 for the first, -0.11 for the second.

Going from TCTCTACA to TAATCGGA, the “PBM E-score” value rises from -0.211 to 0.417.

Compared with TAATCGAA, TAATCGTA is lower in “PBM E-score” value: -0.0147 for the first, -0.186 for the second.

First: CCCTGTCA
Second: GACGCGGC
The “PBM E-score” value of the first is lower: -0.228 for the first, 0.079 for the second.
